Here are results for nine compounds from PubChem BioAssay (NCI).

Some test systems named below: HT29 colon; SNB-19 CNS; U251 CNS; PC-3 prostate; SK-MEL-5 melanoma; UACC-62 melanoma; LOX IMVI melanoma; SK-MEL-28 melanoma; SK-MEL-2 melanoma; EKVX NSCLC; SN12C renal; UO-31 renal; TK-10 renal; ACHN renal; CAKI-1 renal; CCRF-CEM leukemia; MOLT-4 leukemia; SNB-75 CNS; A498 renal.
What all share (experiment): NCI-60 one-dose screen, 48 h (100 = growth as untreated, 0 = no growth, -100 = all killed)
Conditions in all cases: 10 µM unless noted

The panel holds about 83,000 compounds, 20% with a hit somewhere; the sample as a whole holds those more often.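 96-well plates, one dose, 48 hours. Percent growth reported; active if below 10.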 Values without a mark were called inactive. Calls of active or inactive are those of the source.

`N#C/C=C(\c1ccc([N+](=O)[O-])cc1)n1nnc2cc(Cl)c(Cl)cc21`: the growth was 3.93% (active) in the assay on HT29 colon; 41.5% in the assay on SNB-19 CNS; 11.8% in the assay with U251 CNS; -12.5% (active) in the assay on PC-3 prostate; 38.5% in the assay with SK-MEL-5 melanoma; 3.91% (active) with UACC-62 melanoma. Moreover, the growth in the assay on LOX IMVI melanoma is -79.9% (active); with SK-MEL-28 melanoma it was 43.2%; in the assay on SK-MEL-2 melanoma it was 65.8%; with EKVX NSCLC, 38.6%; in the assay with SN12C renal, -20.1% (active); in the assay with UO-31 renal, -70.9% (active). In addition, the growth in the assay on TK-10 renal is -16.2% (active); in the assay with ACHN renal it was -85% (active); in the assay on CAKI-1 renal it was 40.9%; in the assay with CCRF-CEM leukemia, 9.49% (active); with MOLT-4 leukemia, 22.4%.
Turning to `CCCCCCN(CCCCCC)CC(O)c1cccc2ccc(Cl)cc12` (centres undefined), the growth is 116% in the assay with SNB-75 CNS; 55.2% in the assay on U251 CNS; 37.1% with PC-3 prostate; 61.8% in the assay with SK-MEL-5 melanoma; 34.7% in the assay with LOX IMVI melanoma; 87.9% in the assay on SK-MEL-28 melanoma. The growth in the assay on SK-MEL-2 melanoma is 46.6%; in the assay with EKVX NSCLC it was 77.2%; in the assay with UO-31 renal, 47.9%; in the assay on TK-10 renal, 79.2%; in the assay on ACHN renal, 50.8%; with CAKI-1 renal, 25.3%. Also, the results for the growth with A498 renal, in the assay on CCRF-CEM leukemia and in the assay on MOLT-4 leukemia were 67.3%, 67.6% and 37.8%, respectively.
For the compound `Cc1ccc(C)c2c1C(=O)OC2=O`, the growth in the assay on HT29 colon is 93.1%; in the assay with SNB-75 CNS, 91.2%; in the assay with SNB-19 CNS, 107%; with U251 CNS, 104%; with PC-3 prostate it was 97.7%; in the assay with SK-MEL-5 melanoma it was 102%. Besides, the growth with UACC-62 melanoma is 101%; with LOX IMVI melanoma, 98.4%; in the assay with SK-MEL-28 melanoma it was 92.9%; with SK-MEL-2 melanoma it was 84.6%; with EKVX NSCLC, 105%; in the assay with SN12C renal, 97.9%. For the same compound, the growth was 79.1% in the assay on UO-31 renal; 102% in the assay with TK-10 renal; 98.8% in the assay with ACHN renal; 99.4% with CAKI-1 renal; 101% with A498 renal; 102% in the assay on CCRF-CEM leukemia. Also, the growth with MOLT-4 leukemia was 3.4% (active).
For the compound `COc1ccc(Nc2ncc(Br)c(NCCCNC(=O)C3CCC3)n2)cc1`, the growth in the assay on HT29 colon is 31%; in the assay with SNB-75 CNS it was -4.95% (active); in the assay on SNB-19 CNS, 33.1%; with U251 CNS, 19.8%; in the assay with PC-3 prostate, 39.2%; in the assay on SK-MEL-5 melanoma, 44.2%. For the same compound, the growth was 56.6% in the assay on UACC-62 melanoma; 4.32% (active) in the assay with LOX IMVI melanoma; 54.7% in the assay with SK-MEL-28 melanoma; 42.1% in the assay on SK-MEL-2 melanoma; 37.2% in the assay with EKVX NSCLC; 27.8% in the assay with SN12C renal. The growth is -19.8% (active) in the assay on UO-31 renal; 5.53% (active) with TK-10 renal; 19.5% in the assay with ACHN renal; 0.899% (active) with CAKI-1 renal; 26.1% with A498 renal; 17.2% with CCRF-CEM leukemia. Besides, in the assay on MOLT-4 leukemia, the growth was 12.1%.
For the compound `O=c1ccn(C2OC(F)(CO)C(O)C2F)c(=O)[nH]1` (centres undefined), the growth was 94.5% with HT29 colon; 95.9% with SNB-75 CNS; 105% in the assay with SNB-19 CNS; 94.8% in the assay on U251 CNS; 93.1% with PC-3 prostate; 108% in the assay on SK-MEL-5 melanoma. Further, the growth in the assay with UACC-62 melanoma is 103%; in the assay on LOX IMVI melanoma, 97.3%; in the assay with SK-MEL-28 melanoma, 109%; in the assay on EKVX NSCLC, 91.2%; in the assay on SN12C renal, 102%; with UO-31 renal, 97.1%. The growth with TK-10 renal was 90.3%; with ACHN renal, 98.9%; with CAKI-1 renal, 94.3%; in the assay on A498 renal, 68.5%; in the assay with CCRF-CEM leukemia, 103%; in the assay with MOLT-4 leukemia, 99.8%.
On to `OC(c1cccc(OCc2ccccc2)c1)c1nnc(-c2ccccc2)o1` (centres undefined), for which the growth in the assay on HT29 colon was 116%; in the assay on SNB-75 CNS, 94.2%; in the assay on SNB-19 CNS, 99.4%; in the assay with U251 CNS, 96.7%; in the assay on PC-3 prostate, 81%; with SK-MEL-5 melanoma it was 66.4%. Besides, the growth in the assay on UACC-62 melanoma is 61.7%; with LOX IMVI melanoma, 84.9%; in the assay with SK-MEL-28 melanoma, 108%; in the assay with SK-MEL-2 melanoma it was 100%; with EKVX NSCLC, 77.3%; with SN12C renal it was 92.8%. In addition, the growth in the assay with UO-31 renal was 68.1%; in the assay with TK-10 renal it was 143%; with ACHN renal, 92.6%; with CAKI-1 renal, 95.2%; with A498 renal, 102%; in the assay with CCRF-CEM leukemia, 75.7%. Moreover, the growth in the assay with MOLT-4 leukemia was 105%.
With `CO[C@H]1/C=C/O[C@@]2(C)Oc3c(C)c(O)c4c(c3C2=O)C(=O)C(/C=N/N(c2ccccc2)c2ccccc2)=C(NC(=O)/C(C)=C\C=C\[C@H](C)[C@H](O)[C@@H](C)[C@@H](O)[C@@H](C)[C@H](OC(C)=O)[C@@H]1C)C4=O`, the growth in the assay on HT29 colon was -12.7% (active); with SNB-75 CNS, 19.6%; with SNB-19 CNS, 19.1%; with U251 CNS, -72.7% (active); in the assay with PC-3 prostate, -2.79% (active); in the assay with SK-MEL-5 melanoma, -88.2% (active). The growth was -71.1% (active) with UACC-62 melanoma; -81.1% (active) in the assay on LOX IMVI melanoma; -58.3% (active) in the assay with SK-MEL-28 melanoma; -60.8% (active) with SK-MEL-2 melanoma; -49.2% (active) in the assay on SN12C renal; -19.3% (active) with UO-31 renal. Besides, the growth in the assay on TK-10 renal is -1.72% (active); in the assay on ACHN renal it was -33% (active); with CAKI-1 renal it was -4.42% (active); in the assay with A498 renal, -5.29% (active); in the assay with CCRF-CEM leukemia, 1.62% (active); in the assay with MOLT-4 leukemia it was 3.36% (active).
On to `OCCCCc1nccc2c1[nH]c1ccccc12`, for which the growth in the assay with HT29 colon was 94.6%; in the assay on SNB-75 CNS, 80.5%; with SNB-19 CNS, 110%; with U251 CNS it was 108%; in the assay with SK-MEL-5 melanoma it was 97.5%; in the assay with UACC-62 melanoma it was 96.8%. In addition, the growth in the assay with LOX IMVI melanoma was 99.8%; with SK-MEL-28 melanoma, 111%; in the assay on SK-MEL-2 melanoma it was 121%; with EKVX NSCLC it was 94.8%; with SN12C renal, 103%; in the assay with UO-31 renal, 95.1%. The growth in the assay with TK-10 renal was 67.9%; in the assay on ACHN renal it was 98.7%; in the assay on A498 renal, 112%; in the assay on MOLT-4 leukemia, 119%.
With `CCOc1ccc(-c2nc3ccc(-c4nc5ccc(N6CCN(C)CC6)cc5[nH]4)cc3[nH]2)cc1OCC`, the growth with HT29 colon is 19.4%; in the assay on SNB-75 CNS, 6.64% (active); with SNB-19 CNS, 8.93% (active); in the assay on U251 CNS it was 4.64% (active); in the assay with PC-3 prostate it was 17.2%; with SK-MEL-5 melanoma, 8.43% (active). For the same compound, the growth with UACC-62 melanoma is -14.3% (active); in the assay with LOX IMVI melanoma it was -74.5% (active); in the assay on SK-MEL-28 melanoma, -27.2% (active); with SK-MEL-2 melanoma it was -17.5% (active); with EKVX NSCLC, 50.2%; in the assay on SN12C renal it was 20.8%. Moreover, the growth was 98.6% in the assay with UO-31 renal; 91% in the assay with TK-10 renal; 81.9% in the assay with ACHN renal; 40.8% in the assay on CAKI-1 renal; 11.3% with CCRF-CEM leukemia; 9.04% (active) in the assay with MOLT-4 leukemia.
